From PubChem BioAssay
L929 necroptosis – L929 zVAD cell death inhibition. L929 zVAD necroptosis rescue, ATP luminescence, 24 h; with zVAD 60 µM. viability rescue, % at 10 µM. 0.38% of 220,000 active. AID 1377;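 active = activation, scaled between plate controls, above about 75%, limit read from the data; inactive = activation under that limit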
TNF death inh – blocks TNF-alpha induced death of Jurkat FADD-/- cells; Jurkat FADD-/- TNF necroptosis rescue, ATP luminescence, 24 h; 0 = TNF only, 100 = no-TNF cells; 0.068% of 220,000 active; activation (protection from cell death), % at 10 µM; AID 463075;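 active = activation, meaning protection from cell death, of at least 50% relative to plate controls; inactive = activation below 50%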;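 note: necroptosis triggered by 40 ng/mL TNF-alpha added together with compound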
eIF4E-4G inh – blocks eIF4E binding to eIF4G; 0.37% of 220,000 active; TR-FRET eIF4E-eIF4GI(517-606) binding, 2 h; inhibition, % at 21.7 µM; P63073+Q04637;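 active = inhibition above about 30%, limit read from the data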
EBV gp42 block – blocks Epstein-Barr virus glycoprotein 42 binding; Q1HVG2; Fluorescence polarization binding assay, mP read-out; inhibition, % (tested at 21.74 µM); 0.42% of 220,000 active; in the data active = inhibition above about 50%
Target sequence (Q1HVG2 whole entry, looked up): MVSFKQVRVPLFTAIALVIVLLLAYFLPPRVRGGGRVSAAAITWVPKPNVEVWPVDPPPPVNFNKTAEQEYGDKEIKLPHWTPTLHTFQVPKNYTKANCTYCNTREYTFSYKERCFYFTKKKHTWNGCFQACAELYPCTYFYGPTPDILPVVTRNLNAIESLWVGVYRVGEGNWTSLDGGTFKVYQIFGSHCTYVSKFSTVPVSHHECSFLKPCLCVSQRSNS
zVAD necrop conf – confirmed blocker of zVAD induced death in L929 cells; activation (protection from necroptosis), % at 10 µM; 16% of 760 active; shares compounds with L929 necroptosis; L929 zVAD-induced necroptosis rescue, ATP luminescence, 24 h;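 active = mean protection from necroptosis of at least 50% over duplicate tests; inactive = mean protection below 50%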
A number is an active result; n = inactive; x = no result given. This is a sample that favours compounds with a hit; in the whole collection about 1.2% have one here.

SMILES	L929 necroptosis	TNF death inh	eIF4E-4G inh	EBV gp42 block	zVAD necrop conf
O=C1c2ccccc2C(=O)c2c(NCc3cccnc3)cccc21	n	n	n	n	x
CNS(=O)(=O)c1ccc2nc(NC(=O)/C=C/c3ccco3)sc2c1	76	n	n	n	n
Cc1cc(/C=C(/C#N)c2nc3ccccc3[nH]2)c(C)n1-c1ccccc1C(=O)O	n	n	n	n	x
Cc1ccc(C2SCCN2C(=O)c2ccc([N+](=O)[O-])cc2)cc1 (stereo unspecified)	n	51	n	n	x
CC1CC(C)CN(C(=O)CSc2nnc(-c3ccc(F)cc3)o2)C1 (stereo unspecified)	89.1	n	n	n	n
O=C(O)c1cc(-c2ccc(/C=N/N3C(=O)C4C5C=CC(CC5)C4C3=O)o2)ccc1Cl (stereo unspecified)	n	n	n	n	x
COc1ccc(NC(=S)NNC(=S)Nc2cccc(C(F)(F)F)c2)cc1	77	n	n	n	n
S=c1[nH]ncn1NCc1ccc(Cl)cc1Cl	87	n	n	n	n
Cc1cc(NO)c(C(C)C)cc1N=O	78	n	n	n	n
COC(=O)c1cc2c(N)c(C(=O)c3ccccc3)sc2nc1C(OC)OC	n	n	n	n	x
O=C(CCCl)N1CCCC2(CCCCC2)C1	n	n	n	n	x
O=C(OCC(=O)N1CCc2ccccc2C1)c1cc(=O)[nH]c2ccccc12	n	n	n	n	x
CC(=O)NS(=O)(=O)c1ccc2sc(C)nc2c1	n	n	n	n	x
NS(=O)(=O)c1ccc(N=Nc2ccc(=O)[nH]c2O)cc1	n	n	37	n	x
Cn1c(=O)c2c([nH]c(OCc3ccc(Cl)cc3Cl)[n+]2Cc2ccc(F)cc2)n(C)c1=O	n	n	n	n	x
Cc1cc(C)cc(-c2nnc(SCC(=O)N3CCN(C(=O)c4ccco4)CC3)o2)c1	85.5	n	n	n	n
COc1ccc(C(=O)COc2ccc(C)cc2NC(C)=O)cc1	n	n	n	n	x
CCOc1ccccc1NC(=O)Nc1ccccn1	79	n	n	n	n
COc1ccc(C(=O)NC(=S)NCc2ccco2)cc1	n	n	n	n	x
COc1cc(/C=N/Nc2ncnc3sc4c(c23)CCC4)ccc1O	82	n	n	n	n
CCc1nnc(NS(=O)(=O)c2ccc(N/C=C/C(=O)c3ccc(OC)cc3)cc2)s1	79	n	n	n	n
CCCCNC(=O)c1ccc2c(c1)ncn2C1CCCCC1	79	n	n	n	n
COc1ccc(C(=O)NNC(=O)Nc2ccc(Cl)cc2)cc1	80.6	n	n	n	n
CC(C)C(=O)Nc1cccc(C(=O)Nc2nccs2)c1	77	n	n	n	n
C/C(=N\NC(=O)Cc1c(C)[nH][nH]c1=O)c1ccc(Cl)c(Cl)c1	n	n	n	n	x
SMILES	L929 necroptosis	TNF death inh	eIF4E-4G inh	EBV gp42 block	zVAD necrop conf
CC(OC(=O)c1cc2ccccc2cc1O)C(=O)Nc1ccc(S(N)(=O)=O)cc1 (stereo unspecified)	n	n	n	n	x
O=C(Oc1ccc(-c2cnc3ccccc3n2)cc1)c1ccc(Br)o1	85	n	n	n	n
CC(C)(C)C1=Nn2c(nnc2-c2ccccc2F)SC1	n	n	x	n	x
CCn1c(C)nc2cc(C(=O)N/N=C/c3cccc(OC)c3O)ccc21	n	n	n	n	x
COc1ccccc1NC(=O)CN(Cc1ccco1)C(=O)c1ccc(Cl)nc1	n	n	n	n	x
N#C/C(=C(/O)COC(=O)CCc1ccc(S(=O)(=O)N2CCOCC2)cc1)c1nc2ccccc2[nH]1	78	n	n	n	n
CC(NC(=O)C(C)(C)C)C(c1cccs1)N1CCOCC1 (stereo unspecified)	n	n	n	n	x
O=C(Nc1cc(S(=O)(=O)N2CCCCC2)ccc1N1CCCCC1)C1CC1	n	n	n	n	x
COc1ccc(Cl)cc1NC(=O)COc1cccc(-n2cnnn2)c1	81	n	n	n	n
O=c1/c(=C\c2ccc(F)cc2)sc2n1CCCN=2	76	n	n	n	n
COc1ccc(NC(=O)Nc2cccc(C(F)(F)F)c2)cn1	77	n	n	n	n
O=C(CSc1nnc(-c2ccc(Br)cc2)o1)N1CCN(C(=O)c2ccco2)CC1	n	n	n	n	x
